# Bioassay records as filed in PubChem BioAssay.
# Pf apPOL block: Pf-apPOL inhibitors, biochemical, fluorescence; Plasmodium falciparum apicoplast DNA polymerase (apPOL); Recombinant Pf-apPOL, molecular beacon fluorescence, 1.5 h; inhibition, % at 10 µM; 210,000 compounds, 0.25% hits; AID 1794808, 2022
# mHTT-CaM PPI inh: mutant huntingtin-calmodulin interaction inhibitors – biochemical, AlphaScreen, primary screen. inhibition, % at 15 µM. 190,000 compounds, 3.6% hits. AID 1671202, 2021. AlphaScreen His-mHTT/GST-CaM binding, luminescence;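 further: 0% = both proteins with DMSO and 100% = one protein alone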
# Numbers without * were called inactive; i = inactive; x = no result given; ! = a repeat was not active. This excerpt belongs to a sample that is enriched for hits. No stated cut-off is given here; in the data, active means inhibition above about 50%; inactive means the rest.
SMILES,Pf apPOL block,mHTT-CaM PPI inh
O=C1c2ccccc2C(=O)c2c1oc1c3c(ccc21)OCN(C1CCCC1)C3,49.5,78.0*
COc1cc(/C=C2/NC(=O)N(Cc3ccc(Cl)cc3)C2=O)cc(OC)c1OC,-0.3,38.0
O=C(CN(Cc1ccc(F)cc1)S(=O)(=O)c1ccccc1)N1CCc2ccccc2C1,-9.7,18.1
COc1ccc(-c2nnc(SCC(=O)N3CCN(C)CC3)nc2-c2ccc(OC)cc2)cc1,54.1*,29.0
CC(C)C(=NO)c1ccc(OCCOc2ccc(C(=NO)C(C)C)cc2)cc1,-2.3,0.2
O=C1C(=CC=Cc2ccccc2)Oc2c1ccc(O)c2CN1CCN(CCO)CC1,-4.4,10.3
O=C1OCC2=C1C(c1ccc(F)cc1)Sc1ccccc1N2 (stereo not drawn),1.4,2.0
OCCN(CCO)CC(O)COCC12CC3CC(CC(C3)C1)C2 (stereo not drawn),-3.3,100.1*
CNC(=O)C1CN(C(=O)c2ccc(C)c(F)c2)CC12CCCC2 (stereo not drawn),2.7,3.3
CCNc1cc(N2CCCC(CCC(=O)NC3CCCCC3)C2)ncn1 (stereo not drawn),-6.0,-0.5
O=C(C1CC1)N1CCc2sc(S(=O)(=O)NCc3cccc(Cl)c3)cc2C1,2.9,4.7
COc1cccc(CN2COc3ccc4c(c3C2)OC(=Cc2cc(OC)c(OC)c(OC)c2)C4=O)c1,8.0,11.0
NS(=O)(=O)c1ccc2[nH]c3c(c2c1)CCCC3,-10.0,3.4
Cc1ccc(NC(=O)N2CCc3c(c(COCc4cccc(F)c4)nn3C)C2)cc1Cl,-9.6,18.5
O=C(CSc1nnc(-c2ccco2)n1-c1ccccc1)Nc1ccccc1,4.4,13.6
O=C1C2=C(Nc3ccccc3SC2c2ccc([N+](=O)[O-])cc2)c2ccccc21 (stereo not drawn),-6.7,66.0*
O=[N+]([O-])c1ncn(CNc2cc(Br)cc3cccnc23)n1,-2.4,65.0*
COc1ccc(OC)c(Nc2nc(Cl)nc(Nc3cc(OC)ccc3OC)n2)c1,-2.4,53.0*
NNc1nnc2c(n1)[nH]c1ccccc12,-6.8,100.0*
CC1(C)CC(=O)C2=C(C1)Nc1ccc3ncccc3c1C2c1ccccn1 (stereo not drawn),-0.9,1.0
COc1nn(C)cc1C(=O)N1CCC(c2nnc(-c3ccco3)o2)CC1,-7.5,-18.7
CCc1c(C)c(C#N)c2nc3ccccc3n2c1NCCCN(C)C,60.0*,-4.0
CCCCCCN1C[C@H](n2cc(-c3ccc(F)cc3)nn2)[C@@H](O)C[C@@H]1c1ccccc1,-1.5,59.7*
COc1ccccc1C(=O)N1CCN(C(=O)C(c2ccccc2)c2ccccc2)CC1,-9.6,20.7
CS(=O)(=O)N1N=C(c2c(-c3ccccc3)c3cc(Cl)ccc3[nH]c2=O)CC1c1ccccc1 (stereo not drawn),-0.3,67.0*
SMILES,Pf apPOL block,mHTT-CaM PPI inh
O=C(Nc1sc2c(c1C(=O)Nc1ccc(Br)cc1)CCCCC2)c1cccnc1,5.8,3.0
O=C(NCc1cccnc1)C(=O)NCc1cccnc1,1.0,-5.0
CCN(CC)S(=O)(=O)c1ccc2[nH]cc(C(=O)NCCCN3CCCC3=O)c(=O)c2c1,-23.8,51.0*
CCOC(=O)c1cccc(NC(=O)c2cn3c(n2)CCCC3)c1,-0.8,2.0
COc1ccc(OC)c(NC(=O)N2CCCn3nc(-c4cccs4)cc3C2)c1,2.8,30.6
COc1ccc2oc(=Nc3ccc(F)cc3F)c(C(=O)NC(C)=O)cc2c1,-3.7,2.0
COc1cc(OC)c(OC)cc1/C=C1\CN(C)C/C(=C\c2cc(OC)c(OC)cc2OC)C1=O,3.7,43.0
COc1ccc(Cl)cc1NC(=O)N1CC2CCCN2c2ccccc21 (stereo not drawn),-2.8,74.4*
c1ccc(-c2csc(NCc3ccco3)n2)nc1,-17.6,98.6*
O=C(CSc1nc2ccccc2c(=O)n1C1CCCCC1)c1ccccc1,-1.9,-4.5
COc1ccc(CNS(=O)(=O)c2ccc(F)c(C(=O)Nc3ccc(Cl)cc3F)c2)cc1,-3.6,6.0
COc1cccc(C(=O)C=C2NC(=O)CS2)c1,-6.8,x
COCOCCn1cc(CN2CCS(=O)(=O)N(Cc3ccc(-c4ccc(Cl)c(Cl)c4)cc3)C(C)C2=O)nn1 (stereo not drawn),-6.5,99.0*
O=C(CN(c1ccccc1)S(=O)(=O)c1ccc(Cl)cc1)Nc1ccc2c(c1)OCO2,-2.4,11.3
Cc1cc(C)cc(-n2nc3c(c2NC(=O)c2ccco2)CSC3)c1,-9.8,65.0*
CCN1c2cc(C(=O)NCc3cccc(Cl)c3)ccc2C(=O)N2CCCCC21 (stereo not drawn),-2.2,-58.4
O=C(Nc1ccc(N2CCCC2)cc1)C(Cl)(Cl)Cl,-8.6,73.6*
Cc1ccc(F)cc1NC(=O)C1CCN(c2c(C#N)cnc3ccccc23)CC1,-1.4,-5.4
O=C1/C(=C\c2ccc(O)cc2)C(N2CCOCC2)=NN1c1ccc([N+](=O)[O-])cc1,4.2,84.0*
COc1ccc(C)cc1N(C)C(=O)C1CCCN(c2ncnc3c2nc2n3CCCCC2)C1 (stereo not drawn),-0.9,2.0
